According to PubChem BioAssay:
Results filed as inconclusive are left out. Calls of active or inactive are those of the source.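 Rule for the calls, unless noted: active = inhibition above the screen-wide mean plus 3 SD, about 51%; inactive = the rest.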

How the values were obtained:
[1] = rapamycin-like changes in RPL19A-GFP expression – cell-based, S. cerevisiae, multiplex flow cytometry, primary screen (AID 1862; in the data active = percent of DMSO control GFP below about 86%;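 note: lower values mimic rapamycin by blocking the RPL19A rise seen in DMSO cells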); conditions: S. cerevisiae RPL19A-GFP strain, flow cytometry fluorescence, 3 h; at 10 µM; stronger effect = lower value
[2] = TOR pathway GLN3 branch reporter MEP2-GFP changes – S. cerevisiae, multiplex flow cytometry, primary screen (AID 1867;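 active = GFP response, as percent of the DMSO control, above the screen-wide mean plus 3 SD, about 139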;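 note: median GFP channel fluorescence of barcode-gated MEP2-GFP cells measured by flow cytometry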); conditions: S. cerevisiae MEP2-GFP strain, 3 h, at 10 µM, stronger effect = higher value, 100% means same as DMSO wells
[3] = TOR pathway RTG branch CIT2 reporter changes – S. cerevisiae, GFP fusion, multiplex flow cytometry, primary screen (AID 1870;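 active = percent response above a set limit, the screen-wide mean plus 3 SD, cut at about 130% in these data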;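 note: barcoded CIT2-GFP strain pooled with four other GFP strains with rapamycin as positive control; median GFP fluorescence per well over plate mean of DMSO wells so 100% = DMSO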); conditions: S. cerevisiae CIT2-GFP expression, 3 h, at 10 µM, stronger effect = higher value
[4] = TOR pathway LAP4-GFP level changes – S. cerevisiae, multiplex flow cytometry, primary screen (AID 1873;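 active = GFP signal, as percent of the solvent control, above the screen mean plus 3 SD, about 149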); conditions: S. cerevisiae LAP4-GFP expression, 3 h, at 10 µM, stronger effect = higher value
[5] = yeast AGP1-GFP level changes, GLN3 branch – cell-based, multiplex flow cytometry, S. cerevisiae, primary screen (AID 1887;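 active = GFP signal above the screen-wide mean plus 3 SD, that is over about 124.5% of the solvent control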;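 note: AGP1-GFP fusion strain of S. cerevisiae within a five-strain barcoded multiplex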); conditions: 3 h, at 10 µM, stronger effect = higher value
[6] = reduced mouse 2C T cell binding to pMHC/ICAM-1 vesicles – MLPCN validation set, flow cytometry, LFA-1/ICAM-1 modulator project, pilot screen (AID 2523;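 active = response below a set limit, under 55% cells CD8-positive and vesicle-bound, and CD8 cells' 90th-percentile brightness under 279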;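 for vesicle binding response: mean PE anti-B7-1 fluorescence of CD8+ cells relative to row control; 100% = QL9-loaded vesicles with DMSO vehicle in the same plate row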); conditions: 2C mouse CD8+ T cells, at 7 µM, stronger effect = lower value; double positive events: measured here: CD8+/vesicle+ event percentage
[7] = target: Integrin beta-1 (Homo sapiens) + Integrin alpha-4 (Homo sapiens) (UniProt P13612+P05556); experiment: alpha4beta1 integrin LIBS antibody binding reduction – U937 cells, HUTS-21 mAb, flow cytometry, validation set, VLA-4 allosteric modulator project, pilot screen (AID 2674;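 active = inhibition above 50%, about 3 SD of the validation set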;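 note: antibody binding induced by the VLA-4 ligand LDV present at three times its Kd; 0% = LDV ligand with antibody and no compound and 100% = antibody without LDV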); conditions: HUTS-21 LIBS mAb binding, at 6.7 µM, stronger effect = higher value, binding induced by LDV ligand
[8] = calorie-restriction mimetic ROS inhibitors, yeast – validation compound set, pilot screen (AID 2706;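 active = superoxide response below 65% of plate, a cut near 3 SD across the whole screen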;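 note: yeast exposed to compound for one week at 30 degrees C before staining; 100% = mean of all compound wells on the same plate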); conditions: S. cerevisiae aging, superoxide DHE fluorescence; at 10 µM; stronger effect = lower value
[9] = target: Beta-adrenergic receptor kinase 1 (Homo sapiens) (UniProt P25098); experiment: GRK2 binders displacing RNA aptamer, biochemical, validation, human GRK2, bead flow cytometry (AID 488806;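 active = aptamer binding inhibition above 30%, about 3 SD of noise from non-fluorescent compounds; inactive = inhibition at or below 30%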); conditions: bead-bound GRK2, FAM-aptamer displacement, at 10 µM, stronger effect = higher value
[10] = target: Beta-2 adrenergic receptor (Homo sapiens) (UniProt P07550); experiment: agonist-induced loss of surface beta2AR – cell-based, FAP fluorogen, flow cytometry, validation set, pilot screen (AID 504459;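 active = percent response above 42, roughly 3 SD of non-fluorescent test compounds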;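 note: agonist-driven loss of surface beta2AR via internalization measured by FAP dye flow cytometry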); conditions: Am2.2-beta2AR cells, at 10 µM, stronger effect = higher value
[11] = target: AP-2 complex subunit beta (Homo sapiens) (UniProt P63010); experiment: beta-arrestin/AP2 interaction blockers – biochemical, validation set, GST-AP2 beads, flow cytometry, pilot screen (AID 504541;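 active = inhibition above 54%, about 3 SD of non-fluorescent compounds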;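 note: AP2 carries R879A mutation and is captured from E. coli lysate; bead-bound FITC arrestin peptide fluorescence measuring arrestin peptide binding to AP2; 0% = DMSO wells and 100% = excess unlabeled arrestin peptide control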); conditions: FITC arrestin peptide, at 10 µM, stronger effect = higher value, AP2 beta2 appendage fragment, R879A mutant
[12] = cytosolic pH regulators acting via V-ATPase – S. cerevisiae, pHLuorin, HTS validation (AID 504600; in the data active = response above about 15%;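 note: plate controls were DMSO for no effect and reference compound for full effect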); conditions: V-ATPase proton transport, at 10 µM, stronger effect = higher value
[13] = test system: anti-desmoglein-3 scFv antibody binding to human DSG3; experiment: blockers of pathogenic pemphigus antibody–desmoglein-3 binding – biochemical, validation compound set, bead-based, flow cytometry, pilot screen (AID 588368;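 active = binding below the plate cutoff, the plate median minus 3 SD, with a reading above zero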;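 note: signal is the median channel fluorescence of bead-bound GFP antibody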); conditions: Protein G beads, DSG3-Fc, scFv-GFP binding, at 10 µM, stronger effect = lower value
[14] = Nile Red efflux blockade in pump-expressing yeast – validation compound set, multiplex, phenotypic, pilot screen (AID 588506;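 active = efflux inhibition above 0.42, the validation set average plus 4 SD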;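 note: Nile Red retained in cells so higher fluorescence means more efflux inhibition; 0 = negative control wells and 1 = enniatin B 25 µM full block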); conditions: S. cerevisiae pump-expressing triplex, Nile Red efflux flow cytometry; at 10 µM; stronger effect = higher value; the pumps come from Candida albicans
[15] = target: ATP-binding cassette sub-family B member 6 (Homo sapiens) (UniProt Q9NP58); experiment: blockers of ABCB6-driven porphyrin uptake – K562-ABCB6 cells, flow cytometry, validation set, pilot screen (AID 588550); conditions: K562-ABCB6 porphyrin accumulation, 1 h, at 10 µM, stronger effect = higher value;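 note: 0% = DMSO wells and 100% = benzethonium chloride 70 µM positive control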
[16] = AML differentiation inducers, ER-HoxA9 marrow cells – cell-based, GFP/MAC1 double positive, flow cytometry, validation set, primary screen (AID 588685;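 active = differentiation response of at least 50%, scaled between solvent and reference control, from cells with both markers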;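 note: compound exposure lasts four days before antibody staining and flow analysis; 0% = DMSO wells and 100% = 5 µM fulvestrant positive control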); conditions: stronger effect = higher value, normalized: vehicle 0, fulvestrant 100

Chain of AP-2 complex subunit beta (Homo sapiens) (P63010 whole entry, looked up, the tested form may be a part, one chain of several): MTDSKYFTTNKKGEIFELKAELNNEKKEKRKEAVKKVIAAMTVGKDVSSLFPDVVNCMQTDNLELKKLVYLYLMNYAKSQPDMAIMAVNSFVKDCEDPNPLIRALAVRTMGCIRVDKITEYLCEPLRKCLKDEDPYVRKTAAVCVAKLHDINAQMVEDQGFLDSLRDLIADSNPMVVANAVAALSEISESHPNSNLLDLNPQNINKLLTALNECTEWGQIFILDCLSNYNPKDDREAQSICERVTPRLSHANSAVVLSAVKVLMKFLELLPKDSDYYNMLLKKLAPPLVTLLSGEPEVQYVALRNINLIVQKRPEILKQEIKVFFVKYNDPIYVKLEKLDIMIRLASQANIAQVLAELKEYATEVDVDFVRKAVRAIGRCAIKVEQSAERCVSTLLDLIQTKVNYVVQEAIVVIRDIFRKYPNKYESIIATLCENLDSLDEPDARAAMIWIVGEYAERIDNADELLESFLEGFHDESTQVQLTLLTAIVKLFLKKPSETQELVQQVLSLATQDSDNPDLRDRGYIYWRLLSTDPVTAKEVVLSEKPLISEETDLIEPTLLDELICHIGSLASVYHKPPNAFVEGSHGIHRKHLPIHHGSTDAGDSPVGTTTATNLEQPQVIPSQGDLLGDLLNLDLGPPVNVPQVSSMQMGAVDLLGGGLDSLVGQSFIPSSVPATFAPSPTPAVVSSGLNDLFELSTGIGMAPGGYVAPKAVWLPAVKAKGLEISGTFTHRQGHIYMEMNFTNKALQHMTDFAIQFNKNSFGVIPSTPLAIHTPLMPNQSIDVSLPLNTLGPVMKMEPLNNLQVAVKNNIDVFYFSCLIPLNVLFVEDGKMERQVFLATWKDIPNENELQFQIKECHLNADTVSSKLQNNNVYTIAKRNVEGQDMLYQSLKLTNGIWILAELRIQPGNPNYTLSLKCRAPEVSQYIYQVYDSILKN
Chain of Integrin beta-1 (Homo sapiens) + Integrin alpha-4 (Homo sapiens) (P05556 whole entry, looked up): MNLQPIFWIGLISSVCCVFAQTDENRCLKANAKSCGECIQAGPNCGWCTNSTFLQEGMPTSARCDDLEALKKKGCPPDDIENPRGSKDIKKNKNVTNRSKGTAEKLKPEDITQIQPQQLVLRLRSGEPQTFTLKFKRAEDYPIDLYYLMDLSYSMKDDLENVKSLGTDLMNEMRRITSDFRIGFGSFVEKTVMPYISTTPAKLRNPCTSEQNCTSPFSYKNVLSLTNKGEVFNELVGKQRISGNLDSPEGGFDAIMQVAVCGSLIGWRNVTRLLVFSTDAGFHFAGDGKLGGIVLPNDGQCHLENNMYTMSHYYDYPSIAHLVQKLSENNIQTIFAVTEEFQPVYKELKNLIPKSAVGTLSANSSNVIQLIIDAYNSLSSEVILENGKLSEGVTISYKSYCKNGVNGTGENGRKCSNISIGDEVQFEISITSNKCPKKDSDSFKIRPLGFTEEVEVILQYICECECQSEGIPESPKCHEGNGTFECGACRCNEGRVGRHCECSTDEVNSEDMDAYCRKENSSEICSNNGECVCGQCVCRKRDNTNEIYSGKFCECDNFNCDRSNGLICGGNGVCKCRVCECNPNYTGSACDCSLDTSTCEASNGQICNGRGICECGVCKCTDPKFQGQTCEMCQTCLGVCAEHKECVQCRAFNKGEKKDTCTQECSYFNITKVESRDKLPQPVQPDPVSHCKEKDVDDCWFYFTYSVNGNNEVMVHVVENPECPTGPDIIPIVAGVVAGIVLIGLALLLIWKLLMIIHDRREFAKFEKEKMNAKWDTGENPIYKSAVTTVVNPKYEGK
Chain of Integrin beta-1 (Homo sapiens) + Integrin alpha-4 (Homo sapiens) (P13612 whole entry, looked up): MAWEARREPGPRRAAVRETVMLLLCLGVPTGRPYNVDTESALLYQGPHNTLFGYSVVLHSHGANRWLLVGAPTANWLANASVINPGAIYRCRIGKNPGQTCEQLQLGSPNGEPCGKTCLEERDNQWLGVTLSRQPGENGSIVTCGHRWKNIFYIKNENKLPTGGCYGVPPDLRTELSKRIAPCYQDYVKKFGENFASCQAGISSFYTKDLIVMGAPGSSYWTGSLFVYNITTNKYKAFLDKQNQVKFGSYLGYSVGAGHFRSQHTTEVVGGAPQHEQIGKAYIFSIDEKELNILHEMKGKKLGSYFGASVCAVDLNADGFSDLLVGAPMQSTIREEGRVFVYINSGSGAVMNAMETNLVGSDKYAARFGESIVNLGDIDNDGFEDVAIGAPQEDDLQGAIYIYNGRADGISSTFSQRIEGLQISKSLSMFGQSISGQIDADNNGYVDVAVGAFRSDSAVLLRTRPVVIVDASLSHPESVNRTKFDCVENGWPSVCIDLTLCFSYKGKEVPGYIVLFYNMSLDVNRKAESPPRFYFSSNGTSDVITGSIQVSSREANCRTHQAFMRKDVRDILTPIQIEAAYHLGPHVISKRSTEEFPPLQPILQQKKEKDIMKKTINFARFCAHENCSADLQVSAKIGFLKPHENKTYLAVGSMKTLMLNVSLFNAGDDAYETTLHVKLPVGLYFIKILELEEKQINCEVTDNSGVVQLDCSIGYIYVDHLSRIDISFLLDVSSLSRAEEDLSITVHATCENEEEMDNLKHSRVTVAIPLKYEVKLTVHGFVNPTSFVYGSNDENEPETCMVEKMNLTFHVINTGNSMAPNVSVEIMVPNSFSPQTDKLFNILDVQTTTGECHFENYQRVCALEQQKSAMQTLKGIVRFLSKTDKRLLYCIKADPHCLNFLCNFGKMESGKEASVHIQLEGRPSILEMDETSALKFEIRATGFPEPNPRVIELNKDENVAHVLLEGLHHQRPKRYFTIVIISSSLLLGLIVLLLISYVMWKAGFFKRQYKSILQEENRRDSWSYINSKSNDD
Chain of ATP-binding cassette sub-family B member 6 (Homo sapiens) (Q9NP58 whole entry, looked up): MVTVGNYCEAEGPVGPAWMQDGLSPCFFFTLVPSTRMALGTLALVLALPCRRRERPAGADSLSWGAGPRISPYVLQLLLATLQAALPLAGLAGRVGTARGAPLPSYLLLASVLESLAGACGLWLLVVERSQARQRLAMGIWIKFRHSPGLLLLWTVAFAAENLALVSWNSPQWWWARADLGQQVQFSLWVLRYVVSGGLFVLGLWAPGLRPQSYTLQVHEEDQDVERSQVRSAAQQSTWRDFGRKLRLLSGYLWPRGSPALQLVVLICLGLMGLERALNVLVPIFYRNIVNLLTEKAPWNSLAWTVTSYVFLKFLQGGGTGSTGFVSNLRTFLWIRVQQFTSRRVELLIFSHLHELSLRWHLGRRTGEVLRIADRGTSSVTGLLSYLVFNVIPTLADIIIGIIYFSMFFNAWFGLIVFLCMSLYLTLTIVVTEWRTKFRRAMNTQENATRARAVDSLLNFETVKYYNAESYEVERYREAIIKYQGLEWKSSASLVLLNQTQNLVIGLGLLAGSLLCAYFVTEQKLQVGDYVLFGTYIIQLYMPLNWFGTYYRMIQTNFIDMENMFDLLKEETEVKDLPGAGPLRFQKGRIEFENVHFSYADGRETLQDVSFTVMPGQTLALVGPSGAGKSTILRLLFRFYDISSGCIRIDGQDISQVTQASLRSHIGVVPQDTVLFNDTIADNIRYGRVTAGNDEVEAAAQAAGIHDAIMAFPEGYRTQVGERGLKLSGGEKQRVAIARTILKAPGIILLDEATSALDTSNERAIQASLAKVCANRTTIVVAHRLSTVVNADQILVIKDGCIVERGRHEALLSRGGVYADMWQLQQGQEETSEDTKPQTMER
Chain of Beta-2 adrenergic receptor (Homo sapiens) (P07550 whole entry, looked up): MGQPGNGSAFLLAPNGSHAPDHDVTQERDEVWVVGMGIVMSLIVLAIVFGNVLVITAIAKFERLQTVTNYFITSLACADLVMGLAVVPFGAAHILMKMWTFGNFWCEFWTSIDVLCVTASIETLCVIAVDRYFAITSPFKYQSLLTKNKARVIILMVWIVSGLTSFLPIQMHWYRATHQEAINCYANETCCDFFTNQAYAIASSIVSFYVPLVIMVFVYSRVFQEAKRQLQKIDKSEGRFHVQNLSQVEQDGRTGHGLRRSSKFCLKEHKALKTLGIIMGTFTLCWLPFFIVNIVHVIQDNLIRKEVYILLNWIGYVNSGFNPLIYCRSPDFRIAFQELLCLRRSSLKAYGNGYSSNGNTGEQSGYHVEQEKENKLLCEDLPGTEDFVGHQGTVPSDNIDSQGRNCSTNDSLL
Chain of Beta-adrenergic receptor kinase 1 (Homo sapiens) (P25098 whole entry, looked up): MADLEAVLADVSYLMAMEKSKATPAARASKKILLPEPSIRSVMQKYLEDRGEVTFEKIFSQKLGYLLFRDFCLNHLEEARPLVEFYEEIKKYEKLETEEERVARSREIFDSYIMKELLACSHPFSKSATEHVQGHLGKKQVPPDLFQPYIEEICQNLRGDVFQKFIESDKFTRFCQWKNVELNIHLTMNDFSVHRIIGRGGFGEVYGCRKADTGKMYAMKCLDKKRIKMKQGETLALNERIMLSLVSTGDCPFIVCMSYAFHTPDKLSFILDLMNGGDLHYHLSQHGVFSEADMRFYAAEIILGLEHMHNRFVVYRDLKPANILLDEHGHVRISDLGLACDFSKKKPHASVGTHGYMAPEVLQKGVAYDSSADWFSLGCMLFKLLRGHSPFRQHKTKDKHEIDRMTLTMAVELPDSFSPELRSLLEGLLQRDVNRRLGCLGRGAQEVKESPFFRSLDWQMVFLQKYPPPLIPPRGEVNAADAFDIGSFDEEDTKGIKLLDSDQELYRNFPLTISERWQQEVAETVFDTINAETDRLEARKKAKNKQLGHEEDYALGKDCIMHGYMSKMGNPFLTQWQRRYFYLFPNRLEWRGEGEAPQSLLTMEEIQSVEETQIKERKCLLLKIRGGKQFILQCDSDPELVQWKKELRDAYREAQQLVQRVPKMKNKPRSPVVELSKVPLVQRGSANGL

| Structure (SMILES) | percent of DMSO control GFP [1] | GFP response vs DMSO [2] | percent response of DMSO control [3] | GFP response vs DMSO [4] | GFP response, % of DMSO [5] | double positive events [6] [%] | vesicle binding response [6] | inhibition [7] | superoxide response (% of plate) [8] | aptamer binding inhibition [9] | response [10] | inhibition [11] | response [12] | binding (% of control) [13] | efflux inhibition (fraction of control) [14] | inhibition [15] | differentiation response [16] |
| --- | --- | --- | --- | --- | --- | --- | --- | --- | --- | --- | --- | --- | --- | --- | --- | --- | --- |
| CC1(CC(=O)Nc2ccccc2)NC(=S)N(c2ccccc2)N1 (stereo not drawn) | 106% (inactive) | 111% (inactive) | 90.1% (inactive) | 134% (inactive) | 104% (inactive) | 49.5 | 9640% (inactive) | -0.43% (inactive) | 109% (inactive) | 5% (inactive) | -7.2% (inactive) | -4.29% (inactive) | -0.03% (inactive) | 99.1% (inactive) | -0.13 (inactive) | 6% (inactive) | -18.4% (inactive) |
| CC(C)(C)NCC(O)COc1ccccc1C(=O)CCc1ccccc1 (stereo not drawn) | 101% (inactive) | 101% (inactive) | 96.4% (inactive) | 108% (inactive) | 122% (inactive) | 60.4 | 196% (inactive) | 44% (inactive) | 129% (inactive) | -1% (inactive) | -37.6% (inactive) | -9.53% (inactive) | -4.49% (inactive) | 104% (inactive) | 0.04 (inactive) | 8% (inactive) | 46.2% (inactive) |
| CC1(C)CC(CC(=O)O)(c2ccc(Cl)cc2)CCO1 (stereo not drawn) | 86% (inactive) | 126% (inactive) | 96.6% (inactive) | 85.3% (inactive) | 92.8% (inactive) | 61.2 | 136% (inactive) | -0.33% (inactive) | 94.5% (inactive) | 3% (inactive) | -2.75% (inactive) | -8.86% (inactive) | 0.57% (inactive) | 107% (inactive) | -0.17 (inactive) | 9% (inactive) | -3.28% (inactive) |
| Cc1ccc(S(=O)(=O)N[C@@H](C)C(=O)N2CCC(C(=O)N3CCC[C@H]3C(=O)O)CC2)cc1 | 95% (inactive) | 129% (inactive) | 103% (inactive) | 79.2% (inactive) | 88.4% (inactive) | 71 | 174% (inactive) | 3.55% (inactive) | 92.7% (inactive) | 9% (inactive) | -2.38% (inactive) | -9.12% (inactive) | -1.19% (inactive) | 100% (inactive) | -0.2 (inactive) | 8% (inactive) | 0% (inactive) |
| O=C(CSCc1ccccc1)NCCCN1CCOCC1 | 97.9% (inactive) | 106% (inactive) | 104% (inactive) | 98% (inactive) | 107% (inactive) | 62.4 | 197% (inactive) | 12.3% (inactive) | 114% (inactive) | 3% (inactive) | -1.38% (inactive) | -9.56% (inactive) | 3.45% (inactive) | 102% (inactive) | 0.17 (inactive) | 15% (inactive) | -14.8% (inactive) |
| O=C1[C@@H]2[C@H](Cc3ccc(O)cc3)N[C@]3(C(=O)Nc4ccccc43)[C@@H]2C(=O)N1c1ccc(F)cc1 | 106% (inactive) | 103% (inactive) | 100% (inactive) | 90.1% (inactive) | 91.9% (inactive) | 61.1 | 1070% (inactive) | 14.1% (inactive) | 90% (inactive) | 2% (inactive) | -3.4% (inactive) | 3.35% (inactive) | -0.08% (inactive) | 92.2% (inactive) | 0.3 (inactive) | 0% (inactive) | 6.11% (inactive) |
| Oc1[nH]c2ccccc2c1C1=NCCCC1 | 102% (inactive) | 105% (inactive) | 96% (inactive) | 99.4% (inactive) | 106% (inactive) | 63.2 | 161% (inactive) | -3.18% (inactive) | 84.9% (inactive) | 8% (inactive) | 17.8% (inactive) | -15.4% (inactive) | 1.51% (inactive) | 102% (inactive) | -0.12 (inactive) | 11% (inactive) | 0% (inactive) |
| O=C(NC(=S)Nc1ccc2c(c1)OCCO2)c1ccccc1F | 103% (inactive) | 108% (inactive) | 101% (inactive) | 93% (inactive) | 97.7% (inactive) | 61.5 | 2360% (inactive) | 1.12% (inactive) | 109% (inactive) | 2% (inactive) | 5.42% (inactive) | 7.78% (inactive) | 1.01% (inactive) | 98.5% (inactive) | -0.12 (inactive) | 9% (inactive) | 0% (inactive) |
| C[C@@H]1C[C@H]2[C@@H]3C[C@H](F)C4=CC(=O)C=C[C@]4(C)[C@@]3(F)[C@@H](O)C[C@]2(C)[C@@]1(O)C(=O)COC(=O)C(C)(C)C | 101% (inactive) | 105% (inactive) | 99.3% (inactive) | 98.7% (inactive) | 99.2% (inactive) | 58.5 | 142% (inactive) | 6.85% (inactive) | 104% (inactive) | 3% (inactive) | -5.56% (inactive) | 19.2% (inactive) | 0.5% (inactive) | 100% (inactive) | 0.14 (inactive) | 4% (inactive) | -4.16% (inactive) |
